Activity calls are given as the source filed them. Unless noted, how the calls were made is not given here.
How the values were obtained:
[1] = system: XIP peptide (Xip251-270) binding; assay: small-molecule binders of XIP peptide, primary screen, biochemical, small-molecule microarray, fluorescence 635/667 nm, 0.1 µg/mL protein (AID 1182); conditions: fluorescent protein binding, 635 nm, higher = more signal, called active from +8 up or from −8 down
[2] = system: XIP peptide (Xip251-270); assay: small-molecule binders of XIP peptide, primary screen, biochemical, small-molecule microarray, fluorescence 635/667 nm, 0.5 µg/mL protein (AID 1183); conditions: small-molecule microarray binding, fluorescence 635 nm; higher = more signal
[3] = Plasmodium falciparum growth inhibition, primary screen, strain 3D7, DAPI fluorescence, 100 nL (AID 1184);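 further: parasites grown inside human red blood cells in medium with human serum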; conditions: P. falciparum 3D7 growth, 3 d, higher = more signal
[4] = target: Homeobox protein Hox-A13 (Mus musculus) (UniProt Q62424); assay: inhibitors of HoxA13-DNA binding, primary screen, biochemical, fluorescence polarization, labeled oligonucleotide (AID 1185); conditions: 15 min, higher = more signal, called active from +8 up or from −8 down
Homeobox protein Hox-A13 (Mus musculus), sequence (Q62424 whole entry, looked up): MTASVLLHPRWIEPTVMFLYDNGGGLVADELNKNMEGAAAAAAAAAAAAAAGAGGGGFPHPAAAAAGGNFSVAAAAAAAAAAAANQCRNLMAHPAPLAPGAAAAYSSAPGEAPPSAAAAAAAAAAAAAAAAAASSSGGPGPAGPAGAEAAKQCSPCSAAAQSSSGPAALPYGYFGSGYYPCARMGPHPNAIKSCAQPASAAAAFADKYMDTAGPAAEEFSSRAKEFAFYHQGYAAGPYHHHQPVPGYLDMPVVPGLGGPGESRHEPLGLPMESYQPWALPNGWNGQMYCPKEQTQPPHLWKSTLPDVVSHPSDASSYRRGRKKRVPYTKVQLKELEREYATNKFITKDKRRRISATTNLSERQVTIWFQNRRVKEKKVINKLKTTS

[5] = inhibitors of hydroxyurea-induced Chk1 phosphorylation, primary screen, imaging, HeLa, phospho-Chk1 antibody, percent positive cells (AID 1186); conditions: hydroxyurea-induced phospho-Chk1 immunofluorescence imaging, higher = more signal
[6] = inhibitors of hydroxyurea-induced Chk1 phosphorylation, primary screen, imaging, HeLa, phospho-Chk1 nuclear intensity (AID 1187); conditions: hydroxyurea-induced phospho-Chk1 immunofluorescence imaging, higher = more signal

SMILES: COC(=O)c1nc2oc1CC[C@@H](CO)NC(=O)N(C)Cc1cnnn1C[C@H](Cc1ccccc1)NC2=O
- composite z-score [1]: 0.618 (inactive)
- composite z-score [2]: 0.944
- z-score [3]: 1.06
- z-score [4]: -0.449 (inactive)
- z-score [5]: -0.517 (inactive)
- z-score [6]: -0.393 (inactive)

SMILES: O=C1O[C@H](c2ccccc2)[C@H](c2ccccc2)N2[C@H]1[C@@H](C(=O)Nc1nc3ccccc3s1)[C@]1(C(=O)Nc3ccc(C#CCCO)cc31)[C@H]2c1ccc(O)cc1
- composite z-score [1]: 0.25 (inactive)
- composite z-score [2]: 0.625
- z-score [3]: 0.902
- z-score [4]: -1.02 (inactive)
- z-score [5]: -0.334 (inactive)
- z-score [6]: -0.376 (inactive)

SMILES: COCCCNC(=O)[C@@]1(Cc2ccccc2N=[N+]=[N-])COC(c2ccc(OCCCO)cc2)=N1
- composite z-score [1]: 1 (inactive)
- composite z-score [2]: 0.626
- z-score [3]: -2.06
- z-score [4]: -5.18 (inactive)
- z-score [5]: -0.0232 (inactive)
- z-score [6]: -0.101 (inactive)

SMILES: CN(C)C(=O)[C@@]1(Cc2ccccc2CN=[N+]=[N-])N=C(c2ccc(OCCCO)cc2)O[C@H]1c1ccccc1CN=[N+]=[N-]
- composite z-score [1]: 0.105 (inactive)
- composite z-score [2]: 0.707
- z-score [3]: -2.15
- z-score [4]: -2.04 (inactive)
- z-score [5]: -0.0765 (inactive)
- z-score [6]: 0.127 (inactive)

SMILES: COCCOC(=O)N1C(=O)[C@@]2(c3cc(C#CC4=CCCCC4)ccc31)[C@H](c1ccccc1OCCO)N1[C@H](c3ccccc3)[C@H](c3ccccc3)OC(=O)[C@H]1[C@@H]2C(=O)N1CCCCCCC1
- composite z-score [1]: 0.549 (inactive)
- composite z-score [2]: 0.688
- z-score [3]: -2.05
- z-score [4]: 4.13 (inactive)
- z-score [5]: 0.234 (inactive)
- z-score [6]: 0.347 (inactive)

SMILES: COc1ccc(CCN2C(=O)[C@@]3(Cc4ccccc42)c2ccccc2C(=O)N(Cc2ccccc2OC)[C@H]3c2ccc(CO)cc2)cc1
- composite z-score [1]: -0.22 (inactive)
- composite z-score [2]: 0.425
- z-score [3]: -1.39
- z-score [4]: -0.208 (inactive)
- z-score [5]: -0.154 (inactive)
- z-score [6]: 0.0689 (inactive)

SMILES: C=C(CCCC)/C(=C/C[C@@H](OC(=O)c1ccncc1)c1ccccc1OCCO)c1cnc2ccccc2c1
- composite z-score [1]: 0.0648 (inactive)
- composite z-score [2]: 0.647
- z-score [3]: -3.02
- z-score [4]: -3.49 (inactive)
- z-score [5]: 0.294 (inactive)
- z-score [6]: -0.0646 (inactive)

SMILES: NC(=O)N1C(=O)C2C(C1=O)C1C=C(CCCO)C2C(c2cccs2)N1Cc1cccc(OC(F)(F)F)c1 (configuration not stated)
- composite z-score [1]: 1.07 (inactive)
- composite z-score [2]: 0.577
- z-score [3]: 0.379
- z-score [4]: -6.01 (inactive)
- z-score [5]: -0.356 (inactive)
- z-score [6]: -0.334 (inactive)

SMILES: CC(C)C(=C=CC[C@H](O)c1ccc(OCCO)cc1)C[C@H](O)c1ccccn1
- composite z-score [1]: -0.0991 (inactive)
- composite z-score [2]: 0.909
- z-score [3]: -2.06
- z-score [4]: -5.38 (inactive)
- z-score [5]: -0.0725 (inactive)
- z-score [6]: 0.223 (inactive)

SMILES: O=C(NCC(F)(F)F)[C@@H]1c2ccccc2C(=O)N(Cc2ccc(OC(F)(F)F)cc2)[C@H]1c1ccc(CO)cc1
- composite z-score [1]: 0.21 (inactive)
- composite z-score [2]: 0.235
- z-score [3]: -0.828
- z-score [4]: -3.13 (inactive)
- z-score [5]: -0.263 (inactive)
- z-score [6]: -0.383 (inactive)

SMILES: COCCOC(=O)N1C(=O)[C@@]2(c3cc(C#CC4=CCCCC4)ccc31)[C@H](c1ccc(O)cc1)N1[C@H](c3ccccc3)[C@H](c3ccccc3)OC(=O)[C@H]1[C@@H]2C(=O)N1CCN(c2ncccn2)CC1
- composite z-score [1]: -0.0719 (inactive)
- composite z-score [2]: 0.306
- z-score [3]: 0.145
- z-score [4]: -0.674 (inactive)
- z-score [5]: -0.231 (inactive)
- z-score [6]: -0.758 (inactive)

SMILES: O=C1C=C(c2ccccc2)C(=O)c2ccc([C@H]3Oc4ccccc4S(=O)(=O)N4CCC[C@@H]34)cc21
- composite z-score [1]: -0.668 (inactive)
- composite z-score [2]: 0.468
- z-score [3]: -3.17
- z-score [4]: -3.05 (inactive)
- z-score [5]: 0.808 (inactive)
- z-score [6]: 0.885 (inactive)

SMILES: C=CCOC(=O)[C@H]1[C@@H]2C(=O)O[C@@H](c3ccccc3)[C@@H](c3ccccc3)N2[C@@H](c2ccc(OCCOC(=O)[C@@H]3C[C@@H]4C(=O)N[C@@H](CCCCN(C)C)C(=O)N4[C@@H]3c3ccc(O)cc3)cc2)[C@]12C(=O)Nc1ccccc12
- composite z-score [1]: 2.41 (inactive)
- composite z-score [2]: 0.878
- z-score [3]: 0.0953
- z-score [4]: 4.03 (inactive)
- z-score [5]: -0.768 (inactive)
- z-score [6]: -0.475 (inactive)

SMILES: C=CCC(OC(C)=O)[C@@H]1[C@@H](N(Cc2cccc3ccccc23)C(=O)Cc2ccc(OC)cc2)c2cc(OCCCO)ccc2N1C(=O)c1ccc2ccccc2n1 (some centres not stated)
- composite z-score [1]: 1.24 (inactive)
- composite z-score [2]: -0.248
- z-score [3]: -2.54
- z-score [4]: -2.7 (inactive)
- z-score [5]: -2.34 (inactive)
- z-score [6]: -1.44 (inactive)

SMILES: CCOC(=O)C[C@H]1[C@H](OC(=O)c2cc3ccccc3oc2=O)[C@@H](NC(=O)c2ccc(-c3ccccc3)cc2)c2cc(OCCCO)ccc2N1C(=O)c1ccc2ccccc2n1
- composite z-score [1]: 0.155 (inactive)
- composite z-score [2]: 0.339
- z-score [3]: -0.949
- z-score [4]: -2.27 (inactive)
- z-score [5]: -0.359 (inactive)
- z-score [6]: -0.583 (inactive)

SMILES: NC(N)=NCCCn1cc(CNC(=O)[C@@H](N)Cc2ccccc2)nn1
- composite z-score [1]: 0.196 (inactive)
- composite z-score [2]: -1.17
- z-score [3]: 0.139
- z-score [4]: -1.61 (inactive)
- z-score [5]: 0.262 (inactive)
- z-score [6]: -0.174 (inactive)

SMILES: CN1C(=O)C2C=CC(C(O)c3cccc4ccccc34)N(N3CCCCC3)C2C1=O (configuration not stated)
- composite z-score [1]: 0.356 (inactive)
- composite z-score [2]: 0.749
- z-score [3]: 0.83
- z-score [4]: -4.64 (inactive)
- z-score [5]: 0.906 (inactive)
- z-score [6]: 0.271 (inactive)

SMILES: C=C(/C(=C/C[C@H](OC(=O)c1ccncc1)c1ccc(CO)o1)c1cc(C(=O)OC)ccc1OC)C(C)C
- composite z-score [1]: 0.0474 (inactive)
- composite z-score [2]: 0.554
- z-score [3]: -0.114
- z-score [4]: -5.26 (inactive)
- z-score [5]: -0.291 (inactive)
- z-score [6]: -0.218 (inactive)

SMILES: O=C(N1CCCCC1)[C@@]1(CCS(=O)(=O)c2ccccc2)COC(c2ccc(OCCCO)cc2)=N1
- composite z-score [1]: 1.16 (inactive)
- composite z-score [2]: 0.809
- z-score [3]: -2
- z-score [4]: -5.2 (inactive)
- z-score [5]: -0.0331 (inactive)
- z-score [6]: -0.187 (inactive)

SMILES: O=C(NCCCCCNC(=O)/C(Cc1ccccc1)=N/O)OCc1ccccc1
- composite z-score [1]: -0.333 (inactive)
- composite z-score [2]: 0.132
- z-score [3]: -1.94
- z-score [4]: -4.08 (inactive)
- z-score [5]: -0.466 (inactive)
- z-score [6]: 0.238 (inactive)

SMILES: CCOc1cc(C(O)C2C=CC3C(=O)N(c4ccccc4)C(=O)C3N2Nc2ccc(C#N)cc2)ccc1O (configuration not stated)
- composite z-score [1]: 0.186 (inactive)
- composite z-score [2]: 0.535
- z-score [3]: -0.435
- z-score [4]: -4.2 (inactive)
- z-score [5]: -0.22 (inactive)
- z-score [6]: -0.0602 (inactive)

SMILES: CCOC(=O)C1=C[C@@H](c2ccccc2)N(S(=O)(=O)c2ccc(C)cc2)[C@H]1c1ccccc1Cl
- composite z-score [1]: 0.566 (inactive)
- composite z-score [2]: 0.307
- z-score [3]: -2.02
- z-score [4]: 0.552 (inactive)
- z-score [5]: -0.339 (inactive)
- z-score [6]: -0.865 (inactive)

Reference: PubChem BioAssay
